Assay results: the supplement of paper PMC8975748
Counter-ions that a name gives are not always drawn.

These compounds were tested on Saccharomyces cerevisiae BY4741 SeMeCo community (assay: z-score of prototroph abundance vs DMSO median; higher = larger share of this subpopulation than in DMSO controls). Conditions: 10 µM; 24 h; SM minimal medium; subpopulation (auxotrophy): Prototroph.
Method: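 Fluorescent four-plasmid SeMeCo (self-establishing metabolically cooperating S. cerevisiae BY4741 community; plasmids pH-mRuby2, pL-mWasabi, pU-eCFP, pM-TagRFP657) was grown 24 h in minimal SM medium with each Selleck FDA-approved drug at 10 µM in 384-well plates. Cells were fixed and imaged by high-content confocal microscopy. For each auxotrophic subpopulation (and the prototroph), a z-score gives the deviation from the DMSO vehicle-control population median.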

Question: How did the “z-score of prototroph abundance” value turn out when `C#C[C@]1(O)C=C[C@H]2[C@@H]3CCC4=CC(=O)CC[C@@H]4[C@H]3CC[C@@]21CC` [Gestodene] was run?
Answer: 0.59

Question: For `Cc1cc(C(C#N)c2ccc(Cl)cc2)c(Cl)cc1NC(=O)c1cc(I)cc(I)c1O` (stereo not given) [Closantel], which “z-score of prototroph abundance” value is on record?
Answer: 0

Question: With `CCCN1C[C@H](CSC)C[C@@H]2c3cccc4[nH]cc(c34)C[C@H]21` [Pergolide Mesylate] as the compound, how does the “z-score of prototroph abundance” value read?
Answer: 0.88

Question: How did the “z-score of prototroph abundance” value turn out when `CN[C@@H]1[C@@H](O)[C@@H](O[C@@H]2[C@@H](O)[C@H](O[C@H]3O[C@H](CN)CC[C@H]3N)[C@@H](N)C[C@H]2N)OC[C@]1(C)O.CN[C@@H]1[C@@H](O)[C@@H](O[C@@H]2[C@@H](O)[C@H](O[C@H]3O[C@H]([C@@H](C)N)CC[C@H]3N)[C@@H](N)C[C@H]2N)OC[C@]1(C)O.CN[C@@H]1[C@@H](O)[C@@H](O[C@@H]2[C@@H](O)[C@H](O[C@H]3O[C@H]([C@@H](C)NC)CC[C@H]3N)[C@@H](N)C[C@H]2N)OC[C@]1(C)O` [Gentamicin Sulfate] was run?
Answer: 0.63

Question: `N#Cc1nn(-c2c(Cl)cc(C(F)(F)F)cc2Cl)c(N)c1[S+]([O-])C(F)(F)F` (stereo not given) [Fipronil] was tested. Which “z-score of prototroph abundance” value did it give?
Answer: 0.88

Question: With `C[N+]1(C)[C@@H]2C[C@@H](OC(=O)[C@H](CO)c3ccccc3)C[C@H]1[C@@H]1O[C@@H]12` [Methscopolamine] as the compound, how does the “z-score of prototroph abundance” value read?
Answer: -0.68

Question: With `COc1ccc2c3c([nH]c2c1)C(C)=NCC3` [Harmaline] as the compound, how does the “z-score of prototroph abundance” value read?
Answer: 3.47

Question: Which “z-score of prototroph abundance” value does the source give for `Nc1ccncc1` [4-Aminopyridine] here?
Answer: -0.05

Question: With `O=C(O[C@H]1C[N+]2(CCCOc3ccccc3)CCC1CC2)C(O)(c1cccs1)c1cccs1` [Aclidinium Bromide] as the compound, how does the “z-score of prototroph abundance” value read?
Answer: -0.31

Question: For `CC(C)=CCOc1c2occc2cc2ccc(=O)oc12` [Imperatorin], which “z-score of prototroph abundance” value is on record?
Answer: -0.8

Question: With `Oc1cc(Cl)ccc1Oc1ccc(Cl)cc1Cl` [Triclosan] as the compound, how does the “z-score of prototroph abundance” value read?
Answer: 2.53

Question: `CNC1CC(N)C(O)C(OC2OC(CO)C(O)C3OC4(OC(C(N)CO)C(O)C(O)C4O)OC23)C1O` (stereo not given) [Hygromycin B] was tested. Which “z-score of prototroph abundance” value did it give?
Answer: 0.64

Question: With `CCC1=C[C@H]2CN3CCc4c([nH]c5ccccc45)[C@](C(=O)OC)(C2)[C@H]13` [Catharanthine] as the compound, how does the “z-score of prototroph abundance” value read?
Answer: 0.37

Question: Which “z-score of prototroph abundance” value does the source give for `CC[C@@]1(O)C(=O)OCc2c1cc1n(c2=O)Cc2cc3ccccc3nc2-1` [Camptothecin] here?
Answer: 0.34

Question: `CCN(C)C(=O)Oc1cccc([C@H](C)N(C)C)c1` [Rivastigmine] was tested. Which “z-score of prototroph abundance” value did it give?
Answer: -0.39

Question: How did the “z-score of prototroph abundance” value turn out when `C[C@@H]1O[C@@H](O[C@H]2C[C@@H](O)[C@]3(CO)[C@H]4[C@H](O)C[C@]5(C)[C@@H](C6=CC(=O)OC6)CC[C@]5(O)[C@@H]4CC[C@]3(O)C2)[C@H](O)[C@H](O)[C@H]1O` [Ouabain] was run?
Answer: 0.81

Question: How did the “z-score of prototroph abundance” value turn out when `C[N+]12CCC(CC1)C(OC(=O)C(O)(c1ccccc1)c1ccccc1)C2` (stereo not given) [Clidinium Bromide] was run?
Answer: 0.13

Question: Which “z-score of prototroph abundance” value does the source give for `CC(=O)OCC1=C(C(=O)O)N2C(=O)C(N)C2SC1` (stereo not given) [7-Aminocephalosporanic acid] here?
Answer: 0.2

Question: With `Oc1cccc2cccnc12` [8-Hydroxyquinoline] as the compound, how does the “z-score of prototroph abundance” value read?
Answer: 0.32

Question: `CC[C@H]1[C@@H]2C[C@H]3[C@@H]4N(C)c5ccccc5[C@]45C[C@@H]([C@@H]2[C@H]5O)N3[C@@H]1O` [Ajmaline] was tested. Which “z-score of prototroph abundance” value did it give?
Answer: 0.22

Question: For `CN1[C@@H]2CC[C@H]1C[C@@H](OC(=O)[C@H](CO)c1ccccc1)C2` [Hyoscyamine], which “z-score of prototroph abundance” value is on record?
Answer: 0.38

Question: Which “z-score of prototroph abundance” value does the source give for `CC(C)N(CCC(C(N)=O)(c1ccccc1)c1ccccn1)C(C)C` (stereo not given) [Disopyramide] here?
Answer: -0.35

Question: Which “z-score of prototroph abundance” value does the source give for `CN1[C@@H]2CC[C@H]1C[C@@H](OC(=O)C(CO)c1ccccc1)C2` (stereo not given in full) [Atropine sulfate monohydrate] here?
Answer: 0.64

Question: For `CC[C@@H](C(N)=O)N1CCCC1=O` [Levetiracetam], which “z-score of prototroph abundance” value is on record?
Answer: 0.59

Question: Which “z-score of prototroph abundance” value does the source give for `CN(C)[C@@H]1C(=O)C(C(N)=O)=C(O)[C@@]2(O)C(=O)C3=C(O)c4c(O)cccc4[C@@](C)(O)[C@H]3[C@H](O)[C@@H]12` [Oxytetracycline Dihydrate] here?
Answer: 0.77

Question: Which “z-score of prototroph abundance” value does the source give for `COC(=O)C1=CCCN(C)C1` [Arecoline HBr] here?
Answer: -0.55

Question: Which “z-score of prototroph abundance” value does the source give for `Nc1nc(N)nc(NC2CC2)n1` [Cyromazine] here?
Answer: -1.21

Question: Which “z-score of prototroph abundance” value does the source give for `C[C@@H]1CC[C@H]2[C@@H](C)C(=O)O[C@@H]3O[C@@]4(C)CC[C@@H]1[C@]32OO4` [Artemisinin] here?
Answer: 1.7

Question: Which “z-score of prototroph abundance” value does the source give for `C[CH2][Hg][S]c1ccccc1C(=O)[O-].[Na+]` [Thimerosal] here?
Answer: -17.3

Question: `O=c1[nH]c2ccccc2n1CCCN1CCC(n2c(=O)[nH]c3cc(Cl)ccc32)CC1` [Domperidone] was tested. Which “z-score of prototroph abundance” value did it give?
Answer: -0.65

Question: `COc1ccc2[nH]cc(CCN)c2c1` [5-Methoxytryptamine] was tested. Which “z-score of prototroph abundance” value did it give?
Answer: -0.96

Question: `CN1[C@@H]2C[C@@H](OC(=O)[C@H](CO)c3ccccc3)C[C@H]1[C@@H]1O[C@@H]12` [Scopolamine HBr trihydrate] was tested. Which “z-score of prototroph abundance” value did it give?
Answer: 0.7

Question: `C[N+](C)(C)CCCCCCCCCC[N+](C)(C)C` [Decamethonium Bromide] was tested. Which “z-score of prototroph abundance” value did it give?
Answer: 0.58

Question: For `CCCCCCCCCCCCCCCC[n+]1ccccc1` [Cetylpyridinium Chloride], which “z-score of prototroph abundance” value is on record?
Answer: -12.7

Question: For `CN(C)[C@@H]1C(=O)C(C(N)=O)=C(O)[C@@]2(O)C(=O)C3=C(O)c4c(O)ccc(Cl)c4[C@@](C)(O)[C@H]3C[C@@H]12` [Chlortetracycline HCl], which “z-score of prototroph abundance” value is on record?
Answer: 0.13

Question: With `N[C@@H]1C[C@H]1c1ccccc1` [Tranylcypromine (2-PCPA) HCl] as the compound, how does the “z-score of prototroph abundance” value read?
Answer: 0.44

Question: `NCCc1c[nH]c2ccc(O)cc12` [Serotonin HCl] was tested. Which “z-score of prototroph abundance” value did it give?
Answer: 0.67

Question: With `CCOC(=O)Nc1ccc(NCc2ccc(F)cc2)cc1N` [Retigabine 2HCl] as the compound, how does the “z-score of prototroph abundance” value read?
Answer: 0.05

Question: For `O=[N+]([O-])C(Br)(CO)CO` [Bronopol], which “z-score of prototroph abundance” value is on record?
Answer: -0.24

Question: `CN(C)[C@@H]1C(=O)C(C(N)=O)=C(O)[C@@]2(O)C(=O)C3=C(O)c4c(O)cccc4[C@@](C)(O)[C@H]3C[C@@H]12` [Tetracycline HCl] was tested. Which “z-score of prototroph abundance” value did it give?
Answer: -0.24
